The results in this text go back to PubChem BioAssay (NCATS).

Inconclusive results are not listed. Unmarked numbers belong to inactive results. Active and inactive are the calls of the source. The call rests on the fitted dose curve; in most records, active means well fitted inhibition curve with a large enough effect; inconclusive means small, poorly fitted or top-dose-only effect; inactive means no such curve, though single readings can be large or run the other way.
On the % scale 0 is the no-effect control and ±100 the full control effect; potency means the concentration at half of the fitted maximal effect.

The target in this assay is N-terminal Xaa-Pro-Lys N-methyltransferase 1 (Homo sapiens) (UniProt Q9BV86). Description: qHTS Assay for Inhibitors of N-terminal methyltransferase 1 (NTMT1): LOPAC validation of the NTMT1 SAHH-coupled ThioGlo3 Assay (AID 1347143).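 Further: SAH from peptide methylation measured as thiol fluorescence via SAHH coupling and ThioGlo3; nearly all actives have a fitted effect of over 70% in size.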 The settings on record: recombinant NTMT1, SAHH-coupled ThioGlo3 fluorescence; series mostly up to 114 µM; activity change, negative = inhibition: at the top concentration. The gist of the method: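 NTMT1 125nM + cpds (various conc.), 1 min RT; add SAM 100uM/SAHH 10uM/ThioGlo3 15uM (addition mix). SAHH-coupled thiol detection, Ex340/Em450, t0 and 30 min RT; signal normalized to background. LOPAC 1280-cpd pilot.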
N-terminal Xaa-Pro-Lys N-methyltransferase 1 (Homo sapiens), sequence (Q9BV86 whole entry, looked up): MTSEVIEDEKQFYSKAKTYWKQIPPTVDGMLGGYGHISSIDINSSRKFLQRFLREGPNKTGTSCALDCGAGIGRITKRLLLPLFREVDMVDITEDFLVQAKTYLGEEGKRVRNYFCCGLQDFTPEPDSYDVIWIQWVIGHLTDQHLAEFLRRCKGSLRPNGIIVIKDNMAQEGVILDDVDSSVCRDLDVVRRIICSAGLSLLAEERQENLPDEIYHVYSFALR
In general terms: Quantitative high-throughput screening tests each substance at several concentrations.
With `OCCN(CCO)c1nc(N2CCCCC2)c2nc(N(CCO)CCO)nc(N3CCCCC3)c2n1`, the Potency is 79.4 µM (active).
Consider `CC(C)Cc1ccc(C(C)C(=O)O)cc1` (stereo not drawn), for which the “activity change, negative = inhibition” value is -7.59%.
With `CC(C)(C)C(=O)Oc1ccc(S(=O)(=O)Nc2ccccc2C(=O)NCC(=O)O)cc1`, the “activity change, negative = inhibition” value was -10.9%.
Regarding `CC(=O)OCC(CCn1cnc2cnc(N)nc21)COC(C)=O`, the Potency is 56.2 µM (active).
With `Cc1cnc(C(=O)NCCc2ccc(S(=O)(=O)NC(=O)NC3CCCCC3)cc2)cn1`, the “activity change, negative = inhibition” value was -11.9%.
As to `CC1COc2c(N3CCN(C)CC3)c(F)cc3c(=O)c(C(=O)O)cn1c23` (stereo not drawn), the Potency is 56.2 µM (active).
The same measure, in the same setting: next, `CC#C[C@]1(O)CC[C@H]2[C@@H]3CCC4=CC(=O)CCC4=C3[C@@H](c3ccc(N(C)C)cc3)C[C@@]21C`: 11.2 µM (active).
For `Clc1ccc2c(c1)C(N1CCNCC1)=Nc1ccccc1O2`, the “activity change, negative = inhibition” value was -16.7%.
The same measure, in the same setting: as for `NC12CC3CC(CC(C3)C1)C2`, the figure is 3.17%.
Regarding `CN1CCN(CCCN2c3ccccc3Sc3ccc(Cl)cc32)CC1`, the Potency was 44.7 µM (active).
Consider `NC(=O)NO`, for which the “activity change, negative = inhibition” value was -15.7%.
For `Cc1ccccc1N1C(=O)c2cc(S(N)(=O)=O)c(Cl)cc2NC1C` (stereo not drawn), the Potency was 79.4 µM (active).
With `CCN1CCCC1CNC(=O)c1cc(S(=O)(=O)CC)c(N)cc1OC` (stereo not drawn), the “activity change, negative = inhibition” value was -10.7%.
Still for that read-out and setting: next, `CC[C@@]1(O)C(=O)OCc2c1cc1n(c2=O)Cc2cc3c(CN(C)C)c(O)ccc3nc2-1`: 68.1%.
With `O=C1Cc2cc(CCN3CCN(c4nsc5ccccc45)CC3)c(Cl)cc2N1`, the Potency was 44.7 µM (active).
For the compound `Cc1cc(C(C)(C)C)c(O)c(C)c1CC1=NCCN1`, the “activity change, negative = inhibition” value is -11%.
Turning to `CCOC(=O)Nc1ccc(NCc2ccc(F)cc2)nc1N`, the Potency was 50.1 µM (active).
On the same count and under the same terms, as for `CN(Cc1cnc2nc(N)nc(N)c2n1)c1ccc(C(=O)N[C@@H](CCC(=O)O)C(=O)O)cc1`, the figure is 79.4 µM (active); as for `COc1cc2nc(N3CCN(C(=O)c4ccco4)CC3)nc(N)c2cc1OC`, 28.2 µM (active); as for `O=C1c2c(O)ccc(O)c2C(=O)c2c(NCCNCCO)ccc(NCCNCCO)c21`, 50.1 µM (active).
Same read-out and setting: as for `O=c1c(O)c(-c2ccc(O)c(O)c2)oc2cc(O)cc(O)c12`, the figure is 35.5 µM (active).
On to `CCC1(c2ccccc2)C(=O)NCNC1=O`, for which the “activity change, negative = inhibition” value is -9.22%.
Same read-out and setting: as for `Cc1ccc(-c2cc(C(F)(F)F)nn2-c2ccc(S(N)(=O)=O)cc2)cc1`, the figure is 23.9%.
